# Inconclusive results are not listed. The source made the active and inactive calls. How the source made its calls: active means hit-call score of the fitted dose curve at least 0.9, where 1 is the maximum; inconclusive means response in the unintended direction; inactive means score below 0.9.
# Columns and labels:
# [1] = TOX21_p53_BLA_p3_viability: Viability Assessment in the Tox21 HCT-116 p53 Agonism Beta-lactamase Assay, Phase 3 (AID 2283593);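 further: cells exposed to compound for 16 h before reading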
# How it was run: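 HCT-116 cells (4000/well) rested 5 h at 37C, then got DMSO compounds by pin tool (217-fold dilution) for 16 h at 37C, 5% CO2. After the bla read, CellTiter-Glo was added and luminescence read at 30 min, room temperature.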
# [2] = TOX21_p53_BLA_p4_viability: Viability Assessment in the Tox21 HCT-116 p53 Agonism Beta-lactamase Assay, Phase 4 (AID 2283597);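 further: hits lower the luminescence signal meaning cytotoxicity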
# How it was run: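 Cells plated, 5 h pre-incubation; DMSO compounds pinned (217-fold dilution); 16 h, 37C/5% CO2; CCF4-AM 2 h RT; CellTiter-Glo 30 min RT; luminescence read.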
# [3] = TOX21_p53_BLA_p5_viability: Viability Assessment in the Tox21 HCT-116 p53 Agonism Beta-lactamase Assay, Phase 5 (AID 2283600)
# How it was run: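 4000 cells/well; 5 h pre-incubation; DMSO compounds pin-transferred, 217-fold dilution; 16 h, 37C/5% CO2; CCF4-AM 2 h RT; CellTiter-Glo 30 min RT; luminescence.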
# [4] = molecular target: Cellular tumor antigen p53 (Homo sapiens) (UniProt P04637); test: TOX21_p53_BLA_p4_ratio: Tox21 HCT-116 p53 Agonism Beta-lactamase Assay, Ratio, Phase 4 (AID 2283601)
# How it was run: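 HCT116 cells carrying an inducible beta-lactamase reporter were plated at 4000 cells/well, rested 5 h, then exposed to compounds in DMSO (217-fold dilution) for 16 h at 37C. CCF4-AM substrate was loaded 2 h at room temperature; 460/530 nm emission ratio scored gain-of-signal versus DMSO.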
# [5] = molecular target: Cellular tumor antigen p53 (Homo sapiens) (UniProt P04637); test: TOX21_p53_BLA_p5_ratio: Tox21 HCT-116 p53 Agonism Beta-lactamase Assay, Ratio, Phase 5 (AID 2283599)
# How it was run: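 HCT-116 cells carrying a p53-inducible beta-lactamase reporter were seeded at 4000 cells/well and dosed after 5 h with compound in DMSO (217-fold dilution). After 16 h at 37C, CCF4-AM substrate was added for 2 h, and the 460/530 nm emission ratio was scored as gain-of-signal versus DMSO.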
# [6] = molecular target: Cellular tumor antigen p53 (Homo sapiens) (UniProt P04637); test: TOX21_p53_BLA_p3_ratio: Tox21 HCT-116 p53 Agonism Beta-lactamase Assay, Ratio, Phase 3 (AID 2283596)
# How it was run: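 HCT116 p53-bla cells (4000/well) given compound in DMSO (217-fold dilution) after 5 h, incubated 16 h at 37C. CCF4-AM substrate 2 h at room temperature; 460/530 nm emission ratio, gain fitted against DMSO.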
# Sequence of Cellular tumor antigen p53 (Homo sapiens) (P04637 whole entry, looked up): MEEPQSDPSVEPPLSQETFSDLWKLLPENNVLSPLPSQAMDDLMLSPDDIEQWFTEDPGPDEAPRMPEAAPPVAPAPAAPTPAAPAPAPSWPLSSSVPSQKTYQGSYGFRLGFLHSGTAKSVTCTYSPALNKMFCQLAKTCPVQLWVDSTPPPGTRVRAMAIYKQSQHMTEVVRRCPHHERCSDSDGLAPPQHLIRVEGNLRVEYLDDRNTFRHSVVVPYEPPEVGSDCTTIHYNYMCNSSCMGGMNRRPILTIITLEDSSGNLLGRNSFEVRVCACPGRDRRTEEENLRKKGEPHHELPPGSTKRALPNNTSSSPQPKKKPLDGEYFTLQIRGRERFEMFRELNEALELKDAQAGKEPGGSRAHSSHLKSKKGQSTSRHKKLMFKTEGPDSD
structure (smiles),measurement,setting,value
CCCCC(=O)O[C@]1(C(=O)CO)CC[C@H]2[C@@H]3CCC4=CC(=O)CC[C@]4(C)[C@H]3[C@@H](O)C[C@@]21C,outcome,[1],inactive
same,outcome,[2],inactive
same,outcome,[3],inactive
same,outcome,[4],inactive
O=C(O[C@@H](C(=O)O)[C@@H](OC(=O)c1ccccc1)C(=O)O)c1ccccc1,outcome,[1],inactive
same,outcome,[5],inactive
same,outcome,[3],inactive
Nc1ccc(C(=O)NCC(=O)O)cc1,outcome,[1],inactive
same,outcome,[6],inactive
same,outcome,[5],inactive
same,outcome,[3],inactive
same,outcome,[4],inactive
CC(=O)c1cnccn1,outcome,[1],inactive
same,outcome,[6],inactive
same,outcome,[5],inactive
same,outcome,[4],inactive
O=C(O)/C=C/c1cnc[nH]1,outcome,[1],inactive
same,outcome,[2],inactive
same,outcome,[4],inactive
CC(C)(C)N(CCO)CCO,outcome,[1],inactive
same,outcome,[6],inactive
same,outcome,[4],inactive
Oc1cc(O)cc(O)c1,outcome,[6],inactive
same,outcome,[2],inactive
same,outcome,[5],inactive
CCCC(=O)Nc1ncnc2c1ncn2[C@@H]1O[C@@H]2COP(=O)(O)O[C@H]2[C@H]1OC(=O)CCC,outcome,[1],inactive
same,outcome,[5],inactive
same,outcome,[3],inactive
same,outcome,[4],inactive
CCCCS(=O)(=O)N[C@@H](Cc1ccc(OCCCCC2CCNCC2)cc1)C(=O)O,outcome,[1],inactive
same,outcome,[5],inactive
same,outcome,[4],inactive
CCCSSC(CCO)=C(C)N(C=O)Cc1cnc(C)nc1N,outcome,[6],inactive
same,outcome,[2],inactive
CC(C)CCCC(=O)O,outcome,[6],inactive
same,outcome,[2],inactive
[Cl-].[Cl-].[NH-]CC[NH-].[Pt+4],outcome,[6],inactive
same,outcome,[2],inactive
CCC(=O)c1cccc(Cl)c1,outcome,[1],inactive
same,outcome,[3],inactive
same,outcome,[4],inactive
Nc1cccc2c(=O)[nH][nH]c(=O)c12,outcome,[1],inactive
same,outcome,[3],inactive
same,outcome,[4],inactive
FC(F)(F)c1ccccc1,outcome,[1],inactive
same,outcome,[5],inactive
same,outcome,[3],inactive
same,outcome,[4],inactive
Cc1nnc(C(=O)NC(C)(C)c2nc(C(=O)NCc3ccc(F)cc3)c(O)c(=O)n2C)o1,outcome,[6],inactive
CNc1c2c(nn1C)CCCC2,outcome,[6],inactive
same,outcome,[2],inactive
same,outcome,[5],inactive
same,outcome,[3],inactive
Cc1ccc(NC(N)=O)cc1,outcome,[1],inactive
same,outcome,[5],inactive
same,outcome,[4],inactive
CCCCCC/C=C/C(=O)OC,outcome,[6],inactive
CN(C)CC/C=C1\c2ccccc2COc2ccccc21,outcome,[6],inactive
OC1CCCc2ccccc21 (centres undefined),outcome,[1],inactive
same,outcome,[3],inactive
same,outcome,[4],inactive
CCCCc1ncc(/C=C(\Cc2cccs2)C(=O)O)n1Cc1ccc(C(=O)O)cc1,outcome,[1],inactive
same,outcome,[5],inactive
same,outcome,[4],inactive
Cc1ccc(C(=O)c2ccc(CC(=O)O)n2C)cc1,outcome,[6],inactive
CCN1CCCC(OC(=O)C(c2ccccc2)c2ccccc2)C1 (centres undefined),outcome,[6],inactive
CCCCC/C=C\C/C=C\CCCCCCCC(=O)NC(C)c1ccccc1 (centres undefined),outcome,[1],inactive
same,outcome,[5],inactive
same,outcome,[4],inactive

# — PubChem BioAssay (EPA / NIEHS)
